Screening results: PubChem BioAssay, National Center for Advancing Translational Sciences (NCATS)
AMA1-RON2 inh – qHTS for Inhibitors of AMA1-RON; Towards Development of Antimalarial Drug Lead: Primary Screen. AID 720542, 2013. Plasmodium falciparum AMA1 (3D7) - RON2 peptide interaction. hit rate 0.2% among 360,000. AlphaScreen AMA1-biotinylated RON2 peptide binding. Potency, µM (highest dose often 58.2 µM), for inactives: top-dose activity change, negative = inhibition, usual class: inhibitors; active means well fitted inhibition curve with a large enough effect; inconclusive means small, poorly fitted or top-dose-only effect; inactive means no such curve, though single readings can be large or run the other way;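 further: potency means the concentration at half of the fitted maximal effect; 0% = vehicle wells and -100% = peptide control; nearly all actives have a fitted effect of over 45% in size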
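AMA1 (3D7) with his tag at 25 nM final met compounds first, then biotinylated RON2 peptide at 25 nM; detection used donor plus acceptor beads, 10 µg/mL apiece, read by AlphaScreen after 30 min at room temperature.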
Shiga toxin inh – A qHTS for Small Molecule Inhibitors of Shiga Toxin; inhibition, % at 38.7 µM; hit rate 9.2% among 290,000; Vero cells, Shiga toxin protein synthesis inhibition reporter; AID 2315, 2010; in the data active means inhibition mostly above about 28%, no sharp cut-off; inactive means mostly below about 43%; further: 0% is about no effect
MARV entry inh – qHTS for inhibitors of binding or entry into cells for Marburg Virus; AID 540276, 2011; Marburg virus pseudotyped entry inhibition, cell reporter; hit rate 1.8% among 300,000; Potency, µM (doses to about 37.8 µM), without a hit: at the top dose activity change, negative = inhibition, hits mostly inhibitors; calls by dose curve; tested in HEK293 cells; further: potency means the concentration at half of the fitted maximal effect; on the % scale 0 is the no-effect control and ±100 the full control effect
LASV entry inh – qHTS for Inhibitors of binding or entry into cells for Lassa Virus | Lassa virus pseudotype entry inhibition, cell reporter | Potency, µM (doses to about 37.9 µM), inactives show at the highest dose activity change, negative = inhibition, most hits filed as inhibitors | hit rate 1.2% among 300,000 | AID 540256, 2011; calls by dose curve; tested in HEK293 cells; further: potency means the concentration at half of the fitted maximal effect; on the % scale 0 is the no-effect control and ±100 the full control effect; nearly all actives have a fitted effect of over 50% in size
Cycloheximide cs – Cycloheximide Counterscreen for Small Molecule Inhibitors of Shiga Toxin; cell reporter, cycloheximide protein synthesis inhibition counterscreen; max response, %; hit rate 12% among 300,000; AID 2314, 2010; in the data active means max response mostly above about 13%, no sharp cut-off; inactive means mostly below about 14%; further: read at 38.3 µM for the half of the compounds with a filed dose; 0% is about no effect
Active calls of the source: *; ? = inconclusive; nt = no result given; [ ] = another dose, or the depositor's remark. This is one part of a sample in which hits are shown more often than they occur.

SMILES | AMA1-RON2 inh | Shiga toxin inh | MARV entry inh | LASV entry inh | Cycloheximide cs
COC(=O)c1ccc(-c2cc(CC3(C(=O)OC)CCN(C(=O)OC(C)(C)C)CC3)on2)cc1 | 0% | 7 | nt | nt | -3
COc1cc(CC(=O)Nc2nc(-c3ccccc3)c(C(C)=O)s2)cc(OC)c1OC | -2% | -9 | -13% | ? | -5
Cc1cccc(Cc2c(C)nc3nc(SCc4cccc(F)c4)nn3c2C)c1 | nt | nt | nt | 1%[46.1 µM] | nt
Cn1c(SCCSc2nnc(-c3ccccc3)n2C)nnc1-c1ccccc1 | nt | 30 | 5% | nt | -3
O=C(Cn1c(NCCO)nc2ccccc21)Nc1ccc2c(c1)OCCCO2 | 19% | nt | -6%[46.1 µM] | 3% | nt
N[C@@H](Cc1ccc(O)cc1)C(=O)O | nt | 14 | nt | nt | 5
COc1ccc(Cl)cc1C(=O)Nc1ccncc1 | -16% | -4 | 1% | 1% | -2
CSc1ncccc1C(=O)OCC(=O)Nc1ccc(C)c(S(=O)(=O)N2CCOCC2)c1 | 10% | nt | ? | ? | nt
COc1cc(NC(=S)NC(=O)c2ccco2)ccc1NC(=O)C(C)C | 3% | 37 | 24%[46.1 µM] | ? | 14
CCc1nnc(NC(=O)c2ccc3c(c2)C(=O)N(C(C)(C)C)C3=O)s1 | 35% | 38 | ? | -6% | 17*
CCN1CCN(c2nc(N(C)c3ccccc3)nc(N)c2[N+](=O)[O-])CC1 | 1% | -10 | -26%[46.1 µM] | -18% | 1
CC1(C(=O)NS(=O)(=O)Cc2ccccc2)CCN1C(=O)CCc1ccccc1 (stereo not given) | 0% | nt | nt | nt | nt
O=C(Cn1c(=O)n(-c2ccccc2Cl)c(=O)c2sc3ccccc3c21)NC1CCCC1 | nt | nt | 10%[46.1 µM] | 17%[46.1 µM] | nt
O=C(COC(=O)c1ccco1)Nc1cccc(Br)c1 | 6% | 32 | 3% | 8% | -6
Cc1ccc(C(=O)C(C)OC(=O)Cn2c(C)csc2=O)cc1 (stereo not given) | 0% | 3 | nt | nt | 1
COC(=O)C(N)Cc1ccc(O)c(O)c1 (stereo not given) | -16% | 3 | 10% | 14% | 7
C/C(=N\Nc1nc2ccccc2s1)c1cccs1 | ? | 73* | ? | 6.5µM* | 89*
CCCOc1ccccc1C1Oc2nc(SC)nnc2-c2ccccc2N1C(C)=O (stereo not given) | nt | nt | -16%[46.1 µM] | ? | nt
Cc1c(NC(=O)C(C)Oc2cccc(F)c2)c(=O)n(-c2ccccc2)n1C (stereo not given) | 9% | nt | nt | nt | nt
C=CCSc1ncc(-c2ccccc2)cn1 | 6% | 63* | 17%[46.1 µM] | 19% | 35*
Cc1ccc(C(=O)OCC(=O)NC2CCCC2)cc1 | -7% | 75* | nt | nt | 32*
COc1cc(CNC(C)c2ccccc2)cc(Br)c1OCc1ccccc1 (stereo not given) | -3% | -14 | 7.9µM* | ? | -4
C/C(=N\NC(=O)c1cccc(N/N=C(\C)c2cc(O)ccc2O)c1)c1cc(O)ccc1O | 47% | 88* | ? | ? | 32*
CC1CCN(C(=O)CSC2=NS(=O)(=O)c3cc(F)ccc3N2)CC1 | -16% | nt | 26%[46.1 µM] | 24% | nt
Cn1cccc1C(=O)OCc1cc(Cl)cc2c1OCOC2 | -21% | 145* | ? | 29% | 62*
SMILES | AMA1-RON2 inh | Shiga toxin inh | MARV entry inh | LASV entry inh | Cycloheximide cs
Cc1cc(OCC(=O)Nc2cccc(S(=O)(=O)N3CCCC3)c2)ccc1Cl | 2% | nt | 5µM* | ? | nt
O=C(O)C1C=CCC(C(=O)O)C1 (stereo not given) | -1% | nt | nt | nt | nt
Cc1nc2c(N=Nc3ccccc3F)c(N)nn2c(N)c1C#N | 2% | 8 | ? | -1%[46.1 µM] | 16*
Cc1ccc(CNC(=O)C2CCCN(S(=O)(=O)c3cccc4nsnc34)C2)cc1 (stereo not given) | nt | nt | 16%[46.1 µM] | 2%[46.1 µM] | nt
CCOC(=O)c1oc2cc(O)c(CC)cc2c(=O)c1-c1cscn1 | -1% | 0 | -1%[46.1 µM] | -3%[46.1 µM] | 16
Cc1ccc(S(=O)(=O)N2CCC(C(=O)OCC(=O)N(Cc3ccccc3)C(C)C)CC2)cc1C | 0% | nt | nt | nt | nt
CCC(C)(C)C(=O)Nc1nnc(CCc2ccccc2)s1 | -5% | 80* | nt | nt | 39*
C/C(=N\NC(=O)c1ccc(O)cc1)c1ccc2c(c1)OCCO2 | 11% | nt | nt | nt | nt
Cc1ccc(Nc2nc(-c3ccncc3)cs2)cc1 | -3% | 119* | ? | -11% | 47*
COc1ccccc1-c1csc(C(C)(O)c2cccc(F)c2)n1 (stereo not given) | 11% | nt | nt | nt | nt
COc1cc(/C=N/NC(=O)c2csc3c2CCCC3)cc(OC)c1O | 13% | 17* | ? | -6% | -3
c1ccc2c3c([nH]c2c1)CCNC3 | -7% | -6 | 4%[46.1 µM] | -1%[46.1 µM] | -2
O=C(Cn1nnc(-c2ccc(F)cc2)n1)NC(=O)NC1CCCCC1 | 0% | nt | nt | nt | nt
COc1ccc(CNC(=O)Nc2cccc(C)c2)cc1 | -14% | 78 | -10% | -14% | 22*
COc1ccc(-c2ccccc2)cc1NC(=O)[C@@H]1O[C@H](CO)[C@H](O)[C@H](O)[C@H]1O | 0% | nt | nt | nt | nt
O=C(NNC1=Nc2cccc3cccc1c23)c1ccccc1Br | 38% | -4 | ? | -3% | 1
COc1ccc(/C=N/Nc2cc(N3CCCC3)nc(N3CCCC3)n2)cc1 | ? | 21 | ? | 3.2µM* | 18
COc1ccccc1CNC(=O)CN1C(=O)c2cccc(N)c2C1=O | 34% | 68* | 14%[46.1 µM] | ? | 39*
COc1ccc(/C=N/NC(=O)c2cc(C3CC3)[nH]n2)cc1OC | 26% | 52* | -1%[46.1 µM] | 1% | 11
COc1cccc(CN2CC34CC(c5ccc(C(C)=O)cc5)C(CC3S2(=O)=O)O4)c1 (stereo not given) | nt | -7 | nt | nt | -4
COc1cccc(C(=O)CC(=O)C(=O)Nc2ccc(C)cc2Cl)c1 | 64% | 38* | -29%[46.1 µM] | 29%[46.1 µM] | 12*
Cc1cccc(NC(=O)c2onc3c2CCCC3)c1C | 10% | 116* | ? | 6% | 33*
O=C(COc1ccc(F)cc1)N(c1ccccn1)C1CCCCC1 | -11% | -5 | -2% | 15% | 1
Cc1cc(=O)[nH]c2nnc(SCCC(C)C)n12 | nt | nt | nt | 13%[46.1 µM] | nt
CCNc1ccc(C(=O)Nc2ccc3nc(C)sc3c2)cc1[N+](=O)[O-] | 22% | 32 | 14% | 0% | 27*
SMILES | AMA1-RON2 inh | Shiga toxin inh | MARV entry inh | LASV entry inh | Cycloheximide cs
O=C(NN=C(Cc1ccccc1)Cc1ccccc1)C1CC1 | 53% | 27 | -10%[46.1 µM] | -18%[46.1 µM] | 21*
COC(=O)[C@@H]1C[C@]2(OC(=O)c3ccccc3)C=CC(=O)C[C@@H]2N1C(=O)OCc1ccccc1 | -5% | -18 | ? | 7.3µM* | -5
COc1ccc(Nc2nc(-c3ccccc3)c3ccccc3n2)cc1 | -2% | 13 | 6% | 4% | -5
CC(OC(=O)c1ccco1)C(=O)Nc1nc(-c2ccccc2)cs1 (stereo not given) | -5% | nt | 11µM* | 10µM* | nt
Cc1cccc(N2CCN(Cc3nc(-c4cccc(Cl)c4)oc3C)CC2)n1 | -24% | -3 | 7.1µM* | -21% | 1
Cc1nc2ccc(S(=O)(=O)Nc3cc(-c4nc5cccnc5s4)ccc3C)cc2s1 | -6% | 85* | -29% | -18% | 75*
O=C(CCCN1CCC(O)(c2ccc(Cl)cc2)CC1)c1ccc(F)cc1 | 2% | 7 | 10µM* | ? | -2
COc1ccc(Oc2nnc(C)c3ccccc23)cc1 | 14% | 42 | ? | ? | 46*
COc1ccc(CSc2nnc(C)s2)cc1F | 2% | 73* | 13%[46.1 µM] | -6%[46.1 µM] | 16*
COc1ccc(-c2cc(C(=O)NCc3cccnc3)no2)cc1 | 0% | 73* | -10% | ? | 43*
Cc1ccc(-c2noc(-c3cccnc3N(C)Cc3ccc(Cl)cc3)n2)cc1 | nt | nt | -22%[46.1 µM] | -3%[46.1 µM] | nt
